HT1080NT lethal = kills 2HG-producing HT-1080-NT fibrosarcoma cells. HT-1080-NT fibrosarcoma viability, CellTiter-Glo ATP luminescence, 48 h. Potency, µM (doses to about 46.1 µM), without a hit: top-dose activity, negative = less viability, hits mostly cytotoxic. 1.6% of 360,000 active. AID 686970;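 also: NT is the 2HG producing partner of a matched IDH1 knockdown line; potency is read from the fitted curve at half-maximal effect; 0% = DMSO-treated cells and -100% = media-only wells without cells; nearly all actives have a fitted effect of over 55% in size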
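Read-out is CellTiter-Glo luminescence after 10 minutes at room temperature, following 48 hours' compound treatment of HT-1080-NT cells (750 cells/well, RPMI, 5% FBS, 37 degrees C).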
TDP1 cell CPT = DT40-hTDP1 cell growth loss with CPT. Potency, µM (doses to about 46.2 µM), without a hit: at the top dose activity change, negative = growth inhibition, hits mostly inhibitors. AID 686979. chicken DT40 Tdp1-/-;hTDP1 cells + 20 nM CPT, ATP luminescence, 48 h. 12% of 420,000 active; also: potency is read from the fitted curve at half-maximal effect; nearly all actives have a fitted effect of over 55% in size
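Chicken DT40 Tdp1-/- cells stably complemented with human TDP1 were seeded at 400 cells/well in medium containing 20 nM camptothecin, exposed to pin-transferred compounds, and grown at 37 °C for at least 48 hr. Viability was read as ATP luminescence.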
IL1B secr inh = inhibitors of inflammasome signaling (IL-1 beta secretion); THP-1 LPS/ATP IL-1B secretion, AlphaLISA, 16 h; stronger effect = lower value; activity change, % at 57.5 µM; 4.7% of 360,000 active; AID 743279; in the data active = activity change below about -50%; inconclusive = mostly about -30% to -49%
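Secreted IL-1B measured by AlphaLISA bead assay after 16 h compound exposure of THP-1 cells; compounds (final up to 57.5 uM) added 1 h before LPS (250 ng/mL) and ATP (1.25 mM) stimulation; lower signal means less secretion.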
TDP1 cell noCPT = qHTS for Inhibitors of human tyrosyl-DNA phosphodiesterase 1 (TDP1): qHTS in cells in absence of CPT. AID 686978, 2013. Potency, µM (top dose mostly 46.2 µM), for the others: top-dose activity change, negative = growth inhibition, actives largely listed as inhibitors. DT40 Tdp1-/- hTDP1 cells, no CPT, ATP luminescence, 48 h. 15% of 420,000 active; also: potency is read from the fitted curve at half-maximal effect; nearly all actives have a fitted effect of over 55% in size
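Cells were dispensed at 400 per well, compounds added by pin tool, plates incubated ≥48 hr at 37 °C, then CellTiter-Glo added for 30 min at room temperature before luminescence reading. Line: DT40 Tdp1-/- complemented with hTDP1; camptothecin omitted.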
HT1080 IDH1KD tx = HT-1080 IDH1 knockdown cell toxicity (counter line) | Potency, µM (titrated, usually from 46.1 µM), inactives show at the top dose activity, negative = toxicity, hits mostly cytotoxic | AID 686971 | 2% of 360,000 active | HT-1080 IDH1 knockdown viability, ATP luminescence, 48 h;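 also: potency is read from the fitted curve at half-maximal effect; 0% = DMSO wells and -100% = cell-free medium wells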
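% activity derives from luminescence (CellTiter-Glo), normalised to DMSO and no-cell wells. HT-1080-IDH1KD cells, 750/well, had 48 h compound exposure at 37 °C.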
* = called active by the depositor; ? = inconclusive; nt = no result given; [ ] = another dose, or the depositor's remark. The list is not random: actives were taken first. Their share in the collection is about 19%. Unless noted, calls follow the shape of the dose curve; as a rule, active = well fitted curve in the direction sought with a large enough effect; inconclusive = small, poorly fitted or top-dose-only effect, or another doubt; inactive = no such curve, though single readings can be large; an effect the other way counts as inactive or inconclusive. Unless noted, % is scaled to controls: 0 for no effect and ±100 for the full control effect.

SMILES	HT1080NT lethal	TDP1 cell CPT	IL1B secr inh	TDP1 cell noCPT	HT1080 IDH1KD tx
Cc1c(-c2nsc(NC(=O)c3cccs3)n2)nnn1-c1ccc(F)cc1	nt	?	nt	-28%	nt
Clc1ccccc1C1=Nn2c(nnc2-c2ccncc2)SC1	-29%	6.5µM*	-86*	10µM*	-10%
Cc1nc2cnc(Oc3cccc(Cl)c3)nc2n(CCc2ccccc2)c1=O	nt	-18%	nt	?	nt
COc1cc(C(=O)NC(c2ccccc2)c2ccccc2)cc(Cl)c1OC	7%	-4%	0	-23%	7%
COc1ccc(OC)c(C2N=C(N)Nc3nc4ccccc4n32)c1 (centres undefined)	nt	-3%	nt	7%	nt
CC(C)CCNC(=O)C(c1cccnc1)N(CCc1ccccc1)C(=O)Cn1nnc2ccccc21 (centres undefined)	-2%	-18%	27	?	0%
Cc1cc(Oc2ccccc2)nc(NCc2ccccc2)n1	-6%	12µM*	38	21µM*	-17%
CCOC(=O)C1CCN(C(=O)C2CCCN(c3ncnc4c3nc3n4CCCCC3)C2)CC1 (centres undefined)	12%	?	-5	18µM*	6%
O=C(Nc1ccc2c(c1)CN(Cc1ccccc1O)CC2)C1CCCO1 (centres undefined)	8%	-12%	12	-13%	5%
Cc1cc(NC(=O)c2ccoc2C)no1	2%	-20%	0	3%	-3%
COc1ccc(N(C(=O)CSCC(=O)Nc2cc(C)on2)C(C(=O)NC2CCCCC2)c2ccc(O)c(O)c2)cc1 (centres undefined)	3%	-24%	1	?	6%
CCOc1ccc(Nc2nc(C)c(NC(=O)c3cccc(F)c3)c(Nc3ccc(OCC)cc3)n2)cc1	nt	0.65µM*	nt	0.52µM*	nt
CCCCN(C(=O)c1ccc(S(=O)(=O)N(C)c2ccccc2)cc1)c1c(N)n(CCC)c(=O)[nH]c1=O	1%	-16%	-3	-19%	-6%
Cc1ncoc1C(=O)N1CCc2c([nH]c3ccccc23)C1c1ccccc1F (centres undefined)	?	-1%	-7	-16%	-20%
COc1cc(NC(=O)c2cccc(C)c2)ccc1NC(=O)c1cc2ccccc2o1	-5%	?	21	3.7µM*	-14%
O=C(O)CCCCCN1C(=O)/C(=C/c2cn(-c3ccccc3)nc2-c2cccs2)SC1=S	?	-40%	-21	15µM*	?
COc1ccc(C(=O)N/C(=C\c2ccc(-c3cccc([N+](=O)[O-])c3)o2)C(=O)NCCCN2CCOCC2)cc1	?	?	-25	16µM*	?
CCCCCCCNC(=O)C1(CC2CC(c3ccc(Cl)cc3)=NO2)CCN(C(=O)OC(C)(C)C)CC1 (centres undefined)	1%	?	-10	21µM*	12%
O=C(C#Cc1ccccc1)c1ccc([N+](=O)[O-])cc1	?	0.65µM*	-97*	0.92µM*	?
O=C(CNC1CCCCCC1)Nc1ccccc1N1CCOCC1	-26%	-29%	5	?	0%
CCCn1c(CN2CCN(c3cccc(Cl)c3)CC2)nc2c1c(=O)n(C)c(=O)n2C	-4%	5.8µM*	25	6.5µM*	-21%
CC(=O)c1c(C)oc2ccc(N(C(C)=O)S(=O)(=O)c3ccc(Cl)c([N+](=O)[O-])c3)cc12	?	?	-117*	?	6.5µM*
O=C(O)c1ccc(S(=O)(=O)NC2CCCCCC2)cc1	0%	6%	-20	-1%	4%
CC1=C(C(=O)Nc2ccc(C(=O)NCCCN3CCCCC3)cc2)SCCO1	7%	-3%	22	3%	4%
Cc1cc(Cl)ccc1OCC(=O)NCCC(=O)O	-19%	-20%	10	?	-1%[9.24 µM]
SMILES	HT1080NT lethal	TDP1 cell CPT	IL1B secr inh	TDP1 cell noCPT	HT1080 IDH1KD tx
CCN(CC)c1cc2c(cc1F)c(=O)c(S(=O)(=O)c1ccc(OC)cc1)cn2CC	nt	16µM*	nt	15µM*	nt
COc1ccc(OC)c(CCNC(=O)c2c(C)oc3ncn(CC(C)C)c(=O)c23)c1	nt	?	nt	18µM*	nt
COc1ccc(CCNC(=O)c2cc(C)oc2C)cc1OC	14%	6%	-14	?	15%
Cc1ccc(Cc2c(-c3ccc(Cl)cc3)nc3cc(C)ccn23)cc1	5%	?	-6	18µM*	8%
Cc1cc(NC(=O)CCC(=O)N(Cc2ccco2)C(C(=O)NC2CCCC2)c2ccccc2C)no1 (centres undefined)	-12%	23µM*	-3	23µM*	-14%
CCCCn1c(NC(=O)c2ccccc2)nc2ccccc21	?	?	49	?	0%
CCCOc1cccc(C2c3c(oc4ccc(F)cc4c3=O)C(=O)N2Cc2ccc3c(c2)OCO3)c1 (centres undefined)	nt	1%	nt	18%	nt
COc1ccc(C2(CNC(=O)c3ccccc3)CCCC2)cc1OC	-7%	-47%	-2	?	-2%
CCc1noc(C)c1C(=O)Nc1nc(-c2cc(OC)ccc2OC)cs1	-18%	?	-11	21µM*	-16%
O=C(C[C@H]1C[C@H](C(=O)N2CCCCC2)[C@@]2(CCc3ccccc3)c3[nH]c4ccc(Cl)cc4c3CCN2C1=O)NCc1ccco1	4%	7.3µM*	-19	8.2µM*	4%
CC(C)C1=NN(C(=O)c2cccnc2)C(O)(C(F)(F)F)C1 (centres undefined)	6%	?	23	?	-2%
O=C(C[C@H]1C/C=C\CC[C@H](Cc2ccc(F)cc2)C(=O)O[C@@H](c2ccccc2)CNC1=O)N[C@@H](CO)Cc1ccccc1	?	?	63	?	?
CCN(CC)S(=O)(=O)c1ccc(N(C)C)c(NC(=O)C2CCCC2)c1	-9%	-15%	-54*	-12%	-1%
CC(C(=O)NC1CCCC1)n1c(-c2ccncc2)nc2ccccc21 (centres undefined)	5%	-6%	31	1%	15%
O=C(Nc1ccc(F)c(F)c1)c1oc2ccccc2c1NC(=O)C1CCCO1 (centres undefined)	-23%	?	27	5.2µM*	-5%
CC(NC(=O)c1cc(F)c(F)c(F)c1F)c1ccc(-n2ccnc2)cc1 (centres undefined)	-12%	23µM*	?	?	-6%
O=C(NCC1(c2ccccc2)CCCC1)c1cccc(Br)c1	-9%	15µM*	-2	13µM*	-7%
COc1cc(NC(=O)Nc2c[nH]c(=O)[nH]c2=O)cc(OC)c1OC	nt	-10%	nt	-5%	nt
Cc1ccc(CNC(=O)C(CC(C)C)NS(=O)(=O)c2ccc3c(c2)oc(=O)n3C)cc1 (centres undefined)	nt	2%	nt	-20%	nt
CCCCCn1c(=N)n(CC(O)COc2ccccc2OC)c2ccccc21 (centres undefined)	?	3.7µM*	-59*	5.8µM*	?
CCOC(=O)N1CCN(c2cc(N3CCOCC3)c(F)cc2[N+](=O)[O-])CC1	0%	-29%	-14	?	0%
CCOC(=O)C(Cc1ccc(O)cc1)NC(=O)CNC(=O)C(CC(C)C)NC(=O)OC(C)(C)C (centres undefined)	-14%	-2%	-99*	-17%	-7%
CCOC(=O)C1=CC[C@H]2c3c(c4ccc(OC)cc4n3C)C(=O)C1N2S(=O)(=O)c1ccc(C)cc1	18µM*	5.8µM*	65	4.6µM*	?

Source: PubChem (National Center for Advancing Translational Sciences (NCATS))
